According to PubChem BioAssay (Tox21):
Inconclusive results are not listed. Calls of active or inactive are those of the source. Unless noted, calls follow the shape of the dose curve; as a rule, active = well fitted curve in the direction sought with a large enough effect in the repeat runs; inconclusive = weak or mixed curves; inactive = no such curve, though single readings can be large; an effect the other way counts as inactive or inconclusive.

Assays:
[1] = target: Peroxisome proliferator-activated receptor delta (Homo sapiens) (UniProt Q03181); experiment: qHTS assay to identify small molecule agonists of the peroxisome proliferator-activated receptor delta (PPARd) signaling pathway (AID 743212; calls by dose curve)
In short: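 Cells expressing a UAS-driven beta-lactamase reporter (PPARd-bla HEK293H) were given test compounds after a 5 h settle and kept at 37 C. Reporter activity was then measured as FRET fluorescence using LiveBLAzer B/G substrate.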

[2] = target: Peroxisome proliferator-activated receptor delta (Homo sapiens) (UniProt Q03181); experiment: qHTS assay to identify small molecule antagonists of the peroxisome proliferator-activated receptor delta (PPARd) signaling pathway (AID 743215; active = well fitted inhibition curve with a large enough effect in the signal ratio in the repeat runs, not every such curve was filed as active; the % refers to the signal ratio;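 also: cells stimulated with agonist L165041 at 300 nM final during compound exposure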; also: potency is read from the fitted curve at half-maximal effect; as to ratio activity, negative = inhibition: series mostly up to about 62 µM)
In short: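 Screen format: qHTS, antagonist mode. HEK293H PPARd-bla cells received compound and 300 nM L165041 (final), 17 h, 37 C. Beta-lactamase detected via FRET substrate fluorescence, 2 h, room temperature.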

[3] = target: Vitamin D3 receptor (Homo sapiens) (UniProt P11473); experiment: qHTS assay to identify small molecule agonists of the vitamin D receptor (VDR) signaling pathway (AID 743222; calls by dose curve)
In short: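 Using LiveBLAzer B/G FRET detection, agonism was scored in VDR-bla cells exposed overnight (16 h, 37C) to DMSO-dissolved compounds; substrate incubation was 2 h at room temperature.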

[4] = target: Vitamin D3 receptor (Homo sapiens) (UniProt P11473); experiment: qHTS assay to identify small molecule antagonists of the vitamin D receptor (VDR) signaling pathway (AID 743223; active = well fitted inhibition curve with a large enough effect in the signal ratio in the repeat runs, not every such curve was filed as active; the % refers to the signal ratio)
In short: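 After VDR-bla cells are plated and left 4 h at 37C, DMSO-dissolved compounds and 3 nM (final) calcitriol agonist are added. Incubation continues 16 h at 37C; FRET beta-lactamase substrate then develops 2 h at room temperature.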

[5] = qHTS assay to identify small molecule agonists of the vitamin D receptor (VDR) signaling pathway - cell viability counter screen (AID 743224); also: nearly all actives have a fitted effect of over 50% in size; also: potency is read from the fitted curve at half-maximal effect; as to activity change, negative = cytotoxicity: series mostly up to about 63 µM
In short: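 Counter screen for cytotoxicity: VDR-bla cells at 2,000 cells/well, 16 h compound exposure, then CellTiter-Glo luminescence after the beta-lactamase measurement.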

[6] = qHTS assay to identify small molecule antagonists of the peroxisome proliferator-activated receptor delta (PPARd) signaling pathway - cell viability counter screen (AID 743213); also: nearly all actives have a fitted effect of over 50% in size; also: potency is read from the fitted curve at half-maximal effect
In short: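 Luminescence from CellTiter-Glo, added after the bla read and incubated 30 min at room temperature, gives viability of HEK293H PPARd-bla cells exposed to compounds for 17 h at 37 C with 300 nM L165041.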

[7] = target: Bile acid receptor (Homo sapiens) (UniProt Q96RI1); experiment: qHTS assay to identify small molecule antagonists of the farnesoid-X-receptor (FXR) signaling pathway (AID 743217; active = well fitted inhibition curve with a large enough effect in the signal ratio in the repeat runs, not every such curve was filed as active; the % refers to the signal ratio)
In short: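 Quantitative HTS, beta-lactamase reporter format: FXR-UAS-bla HEK 293T cells co-treated 16 h at 37 °C with compounds and 50 uM final chenodeoxycholic acid, then read by B/G FRET fluorescence.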

[8] = qHTS assay to identify small molecule antagonists of the farnesoid-X-receptor (FXR) signaling pathway - cell viability counter screen (AID 743221; active = well fitted cell-killing curve with a large enough effect in the repeat runs, not every such curve was filed as active; also: nearly all actives have a fitted effect of over 50% in size; also: potency is read from the fitted curve at half-maximal effect)
In short: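 CellTiter-Glo, 30 min RT, luminescence; same wells as the LiveBLAzer FRET read. Cells: FXR-UAS-bla HEK 293T. Treatment: compound with chenodeoxycholic acid 50 uM final, 16 h at 37 C.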

[9] = qHTS assay to identify small molecule agonists of the farnesoid-X-receptor (FXR) signaling pathway - cell viability counter screen (AID 743218); also: nearly all actives have a fitted effect of over 45% in size; also: potency is read from the fitted curve at half-maximal effect
In short: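 Same-well cytotoxicity check on FXR-UAS-bla HEK 293T cells: 5 h attachment, 16 h compound at 37 C, CellTiter-Glo luminescence read at room temperature after 30 min.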

[10] = target: Bile acid receptor (Homo sapiens) (UniProt Q96RI1); experiment: qHTS assay to identify small molecule agonists of the farnesoid-X-receptor (FXR) signaling pathway (AID 743220; active = well fitted activation curve with a large enough effect in the signal ratio in the repeat runs, not every such curve was filed as active; the % refers to the signal ratio)
In short: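 FXR-UAS-bla HEK 293T cells carrying a UAS-driven beta-lactamase reporter were plated for 5 h at 37C/5% CO2, then exposed to DMSO-dissolved Tox21 10K compounds for 16 h at 37C. A LiveBLAzer B/G FRET substrate was loaded for 2 h at room temperature before fluorescence reading.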
% is scaled to controls: 0 for no effect and ±100 for the full control effect.

Chain of Vitamin D3 receptor (Homo sapiens) (P11473 whole entry, looked up): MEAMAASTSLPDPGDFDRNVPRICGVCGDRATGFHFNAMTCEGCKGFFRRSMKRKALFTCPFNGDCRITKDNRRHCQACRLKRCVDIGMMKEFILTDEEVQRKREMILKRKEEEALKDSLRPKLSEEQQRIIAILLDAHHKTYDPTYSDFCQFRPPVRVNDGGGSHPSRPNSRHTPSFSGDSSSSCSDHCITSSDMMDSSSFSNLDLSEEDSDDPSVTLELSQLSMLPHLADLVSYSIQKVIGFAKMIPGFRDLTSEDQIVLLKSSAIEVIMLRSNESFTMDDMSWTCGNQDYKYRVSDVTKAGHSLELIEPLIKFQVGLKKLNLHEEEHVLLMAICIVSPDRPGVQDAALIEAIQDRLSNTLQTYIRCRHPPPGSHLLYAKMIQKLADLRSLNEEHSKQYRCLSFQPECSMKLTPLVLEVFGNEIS
Chain of Bile acid receptor (Homo sapiens) (Q96RI1 whole entry, looked up): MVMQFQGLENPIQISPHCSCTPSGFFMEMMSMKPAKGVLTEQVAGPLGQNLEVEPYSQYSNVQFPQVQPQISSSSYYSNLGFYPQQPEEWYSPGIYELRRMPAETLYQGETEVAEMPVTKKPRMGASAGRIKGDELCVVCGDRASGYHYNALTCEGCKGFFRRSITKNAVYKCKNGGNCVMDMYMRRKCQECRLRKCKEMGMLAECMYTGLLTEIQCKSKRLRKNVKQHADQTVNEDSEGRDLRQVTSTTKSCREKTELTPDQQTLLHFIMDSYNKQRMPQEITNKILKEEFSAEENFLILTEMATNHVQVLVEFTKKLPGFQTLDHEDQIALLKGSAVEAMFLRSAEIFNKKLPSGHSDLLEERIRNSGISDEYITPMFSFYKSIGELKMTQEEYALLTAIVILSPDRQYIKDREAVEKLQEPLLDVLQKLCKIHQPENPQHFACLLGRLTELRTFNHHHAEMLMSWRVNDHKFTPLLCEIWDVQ
Chain of Peroxisome proliferator-activated receptor delta (Homo sapiens) (Q03181 whole entry, looked up): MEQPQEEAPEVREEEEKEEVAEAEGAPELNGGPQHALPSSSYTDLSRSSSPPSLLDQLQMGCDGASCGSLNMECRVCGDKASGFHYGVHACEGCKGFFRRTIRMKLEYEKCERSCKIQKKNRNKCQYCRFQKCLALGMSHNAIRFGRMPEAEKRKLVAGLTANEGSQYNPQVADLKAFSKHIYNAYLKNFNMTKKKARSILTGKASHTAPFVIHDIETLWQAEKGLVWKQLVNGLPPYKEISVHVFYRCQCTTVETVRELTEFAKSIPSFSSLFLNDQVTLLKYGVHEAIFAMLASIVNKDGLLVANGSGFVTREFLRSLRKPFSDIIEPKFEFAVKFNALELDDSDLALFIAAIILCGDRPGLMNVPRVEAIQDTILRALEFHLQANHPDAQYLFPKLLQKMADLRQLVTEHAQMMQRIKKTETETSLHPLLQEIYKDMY

CC(C)C(=O)OCCOc1ccccc1
inactive: outcome [1] | Potency [2] | outcome [3] | outcome [4] | Potency [5]

CCCCC(CC)COS(=O)(=O)O (centres undefined)
inactive: Potency [6] | Potency [2] | outcome [7] | Potency [8] | outcome [3] | Potency [5]

Nc1nc2ccc(OC(F)(F)F)cc2s1
inactive: outcome [1] | Potency [2] | Potency [8] | outcome [3] | Potency [5]

Cc1ccc(Cl)cc1N
inactive: Potency [6] | Potency [2] | outcome [7] | Potency [9] | Potency [10] | outcome [3] | outcome [4] | Potency [5]

COC(=O)c1sccc1S(N)(=O)=O
inactive: Potency [6] | Potency [2] | outcome [7] | Potency [9] | Potency [10] | Potency [8] | outcome [3] | outcome [4] | Potency [5]

CCc1ccc(C)cc1
inactive: Potency [6] | Potency [2] | outcome [7] | Potency [9] | Potency [10] | Potency [8] | outcome [3] | Potency [5]

Cc1ccc2c(c1)CCCN2
inactive: outcome [1] | Potency [2] | Potency [8] | Potency [5]

COc1ccc(/C=C/C(=O)c2ccc(OC)cc2OC)cc1
inactive: outcome [1] | Potency [9] | Potency [10] | Potency [8] | outcome [3] | Potency [5]
active: Potency [2] 11.9 µM

CCCCCCCC/C=C\CCCCCCCC(=O)OCCO
inactive: Potency [6] | Potency [2] | Potency [9]

COc1cc(NC(C)CCCN)c2ncccc2c1 (centres undefined)
inactive: outcome [1] | Potency [2] | Potency [9] | outcome [3] | outcome [4]

CC(C)Cc1ccc(CC(=O)O)cc1
inactive: outcome [1] | outcome [7] | Potency [9] | Potency [10] | Potency [8] | outcome [3] | outcome [4]

COc1cc(S(=O)(=O)Nc2ccccc2)c(OC)cc1N
inactive: Potency [6] | Potency [2] | outcome [7] | Potency [9] | Potency [10] | outcome [3] | Potency [5]

CC(=O)OCC(=O)[C@@]1(OC(C)=O)[C@@H](C)C[C@H]2[C@@H]3C[C@H](F)C4=CC(=O)C=C[C@]4(C)[C@@]3(F)[C@@H](O)C[C@@]21C
inactive: Potency [6] | Potency [2] | Potency [9] | Potency [8] | outcome [4]

CC(CN(CCN(CC(C)OCCO)CC(C)OCCO)CC(C)OCCO)OCCO (centres undefined)
inactive: outcome [1] | Potency [2] | Potency [9] | outcome [3] | Potency [5]

C/C(C=O)=C\c1ccccc1
inactive: Potency [6] | Potency [2] | Potency [9] | Potency [8] | outcome [3] | outcome [4] | Potency [5]

O=C(O)/C=C/c1ccc(O)c(O)c1
inactive: Potency [6] | Potency [2] | outcome [7] | Potency [9] | Potency [10] | outcome [4]

Cc1ccc(Nc2c(F)cccc2Cl)c(CC(=O)O)c1
inactive: outcome [1] | outcome [7] | Potency [9] | Potency [10] | Potency [5]

CCC(Cl)CC(Cl)C(Cl)C(Cl)C(Cl)C(C)Cl (centres undefined)
inactive: activation [1] -9.79% [at 13.2 µM] | ratio activity, negative = inhibition [2] -24% [at 13.7 µM] | activity change, negative = cytotoxicity [8] -0.0192% [at 13.2 µM] | activity change, negative = cytotoxicity [5] -2.44% [at 13.2 µM]

CCNc1nc(N)nc(Cl)n1
inactive: outcome [1] | Potency [2] | Potency [9] | Potency [8] | outcome [3] | Potency [5]

CSCC[C@H](NC(=O)[C@H](Cc1c[nH]c2ccccc12)NC(=O)CCNC(=O)OC(C)(C)C)C(=O)N[C@@H](CC(=O)O)C(=O)N[C@@H](Cc1ccccc1)C(N)=O
inactive: Potency [6] | Potency [2] | outcome [7] | Potency [9] | Potency [10] | Potency [8] | Potency [5]

CC/C=C\C/C=C\C/C=C\CCCCCCCC(=O)OCC
inactive: Potency [6] | Potency [2] | outcome [7] | Potency [9] | Potency [10] | Potency [8] | outcome [3]

COc1cc(NCc2ccc3nc(N)nc(N)c3c2C)cc(OC)c1OC
inactive: outcome [1] | Potency [2] | Potency [10] | outcome [3] | outcome [4]
active: Potency [5] 0.15 µM

CC(C)(O)CCc1ccccc1
inactive: Potency [6] | Potency [2] | outcome [7] | Potency [10] | Potency [8] | outcome [3] | Potency [5]

CS(=O)(=O)c1ccc([C@@H](C[C@H]2CCC(=O)C2)C(=O)Nc2cnccn2)cc1Cl
inactive: outcome [1] | Potency [9] | Potency [8] | outcome [3] | Potency [5]

CCOC(=O)C(C)O (centres undefined)
inactive: Potency [6] | Potency [2] | outcome [7] | Potency [9] | Potency [10] | Potency [8] | outcome [3] | Potency [5]

CC1CCc2nccnc21 (centres undefined)
inactive: outcome [1] | Potency [2] | Potency [9] | Potency [10] | outcome [3] | outcome [4]

COC1CCC=CO1 (centres undefined)
inactive: Potency [6] | Potency [2] | Potency [9] | Potency [8]

CCOCCC(=O)OCC
inactive: Potency [6] | Potency [2] | Potency [9] | Potency [8] | outcome [3] | Potency [5]

CC[C@H]1OC(=O)[C@H](C)[C@@H](O[C@H]2C[C@@](C)(OC)[C@@H](O)[C@H](C)O2)[C@H](C)[C@@H](O[C@@H]2O[C@H](C)C[C@H](N(C)C)[C@H]2O)[C@](C)(O)C[C@@H](C)CN(C)[C@H](C)[C@@H](O)[C@]1(C)O
inactive: outcome [1] | Potency [8] | outcome [3] | Potency [5]

COC(C)(C)OC
inactive: outcome [1] | outcome [7] | Potency [9] | Potency [10] | Potency [8] | outcome [3] | Potency [5]

Oc1cccc2[nH]ccc12
inactive: Potency [6] | Potency [2] | outcome [7] | Potency [9] | Potency [10] | Potency [8] | outcome [3] | Potency [5]

Cc1ccc(N(CC2=NCCN2)c2cccc(O)c2)cc1
inactive: Potency [6] | Potency [2] | Potency [9] | Potency [10] | Potency [8] | outcome [3] | outcome [4] | Potency [5]

Nc1ccc(N=Nc2ccc(N)cc2)cc1
inactive: outcome [1] | Potency [2] | Potency [8] | outcome [3] | outcome [4] | Potency [5]

CCCCC[C@H](O)/C=C/[C@H]1[C@H](O)CC(=O)[C@@H]1C/C=C\CCCC(=O)O
inactive: Potency [6] | Potency [2] | Potency [9] | outcome [3] | Potency [5]

C=C(C)C(=O)OCCC(F)(F)C(F)(F)C(F)(F)C(F)(F)C(F)(F)C(F)(F)F
inactive: Potency [6] | outcome [7] | Potency [9] | Potency [10] | Potency [8] | outcome [3] | Potency [5]

NC(=O)c1ccccc1[N+](=O)[O-]
inactive: Potency [6] | Potency [2] | Potency [9] | Potency [8] | Potency [5]

CNC1CCCN(c2c(F)cc3c(=O)c(C(=O)O)cn(C4CC4)c3c2OC)C1 (centres undefined)
inactive: Potency [6] | outcome [7] | Potency [9] | Potency [10] | Potency [8] | outcome [3] | outcome [4]

CC(=O)NCCO
inactive: Potency [6] | Potency [2] | Potency [8] | outcome [3] | outcome [4]

O=C(O)CN1C(=O)c2cccc3cccc(c23)C1=O
inactive: Potency [6] | Potency [2] | Potency [8] | outcome [3] | outcome [4] | Potency [5]

O=C(O)CCC(=O)OC[C@@H](NC(=O)C(Cl)Cl)[C@H](O)c1ccc([N+](=O)[O-])cc1
inactive: Potency [6] | Potency [2] | Potency [8]

CCCCCCCC(=O)OCCCCCC
inactive: Potency [6] | Potency [2] | Potency [10] | outcome [3] | outcome [4] | Potency [5]

C[C@H](CS)C(=O)N1CCC[C@H]1C(=O)O
inactive: Potency [6] | Potency [9]

CC(C)(O)c1coc(S(=O)(=O)NC(=O)Nc2c3c(cc4c2CCC4)CCC3)c1
inactive: Potency [6] | outcome [7] | Potency [9] | Potency [10] | Potency [8] | outcome [3] | outcome [4]

Cc1c(C2(c3cc(Br)c(O)c(Br)c3C)OS(=O)(=O)c3ccccc32)cc(Br)c(O)c1Br
active: Potency [8] 16.9 µM
inactive: Potency [6] | outcome [7] | Potency [10] | outcome [4] | Potency [5]

CNS(=O)(=O)c1cc(C(=O)N2CCC(CCN3C4CCC3CC(n3c(C)nc5ccccc53)C4)(c3cccc(F)c3)CC2)c(Cl)cc1F (centres undefined)
active: Potency [6] 7.76 µM | Potency [9] 7.76 µM | Potency [8] 21.9 µM

CCN(CC)CCNC(=O)c1cc(Cl)c(N)cc1OC
inactive: Potency [6] | outcome [7] | Potency [9] | Potency [10] | Potency [8] | outcome [3] | Potency [5]

Cc1cc(CCCOc2c(C)cc(-c3noc(C(F)(F)F)n3)cc2C)on1
inactive: Potency [6] | Potency [9] | Potency [8] | outcome [3] | outcome [4]

Cc1cc(CCC(=O)OCCOCCOCCOC(=O)CCc2cc(C)c(O)c(C(C)(C)C)c2)cc(C(C)(C)C)c1O
inactive: Potency [6] | outcome [7] | Potency [10] | Potency [8]
